MCF10A rereplic – A quantitative high throughput screen for small molecules that induce DNA re-replication in MCF 10a normal breast cells. MCF 10A DNA re-replication, Hoechst nuclear intensity, 48 h. hit rate 2.9% among 350,000. AID 624296, 2012. Potency, µM (titrated, usually from 46.1 µM), without a hit: at the top dose activity, positive = re-replication, usual class: activators; further: potency means the concentration at half of the fitted maximal effect; % of control where 0% means no effect; nearly all actives have a fitted effect of over 50% in size
Chronic BCR inh – qHTS Assay to Find Inhibitors of Chronic Active B-Cell Receptor Signaling | ABC-DLBCL IkBa-CBG/CBR reporter, luminescence ratio, 4 h | hit rate 0.05% among 340,000 | Potency, µM (top dose mostly 46.1 µM), for the others: at the top dose activity change, negative = inhibition, actives largely listed as inhibitors; active means well fitted inhibition curve with a large enough effect in the signal ratio, with a control signal flat, not every such curve was filed as active; inconclusive means small, poorly fitted or top-dose-only effect, or effect the other way, or a change in a side signal; the % refers to the signal ratio;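 further: potency means the concentration at half of the fitted maximal effect; plate controls were basal doxycycline-induced cells for no effect and cells given 10 µM MG132 for full effect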
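TMD8 human ABC-DLBCL cells with doxycycline-inducible IκBα–green luciferase fusion and unfused red luciferase, in 0.5% FBS medium; compounds up to 46 uM, 4 h at 37C. Green/red luminescence ratio, filter-overlap corrected, fitted to concentration-response curves.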
DT40 TDP1 no CPT – qHTS for Inhibitors of human tyrosyl-DNA phosphodiesterase 1 (TDP1): qHTS in cells in absence of CPT; Potency, µM (top dose mostly 46.2 µM), for the others: top-dose activity change, negative = growth inhibition, usual class: inhibitors; hit rate 15% among 420,000; DT40 Tdp1-/- hTDP1 cells, no CPT, ATP luminescence, 48 h; further: potency means the concentration at half of the fitted maximal effect; on the % scale 0 is the no-effect control and ±100 the full control effect; nearly all actives have a fitted effect of over 55% in size
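Compound effects on proliferation are scored in DT40 Tdp1-/-;hTDP1 cells in the absence of CPT. ATP levels (CellTiter-Glo luminescence) are recorded after a ≥48 hr, 37 °C incubation.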
TDP1 cell CPT – qHTS for Inhibitors of human tyrosyl-DNA phosphodiesterase 1 (TDP1): qHTS in cells in presence of CPT. AID 686979, 2013. hit rate 12% among 420,000. chicken DT40 Tdp1-/-;hTDP1 cells + 20 nM CPT, ATP luminescence, 48 h. Potency, µM (highest dose often 46.2 µM), for the others: at the top dose activity change, negative = growth inhibition, usual class: inhibitors; further: potency means the concentration at half of the fitted maximal effect; on the % scale 0 is the no-effect control and ±100 the full control effect; nearly all actives have a fitted effect of over 55% in size
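Chicken DT40 Tdp1-/- cells stably complemented with human TDP1 were seeded at 400 cells/well in medium containing 20 nM camptothecin, exposed to pin-transferred compounds, and grown at 37 °C for at least 48 hr. Viability was read as ATP luminescence.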
IL-1B inflam inh – qHTS for Inhibitors of Inflammasome Signaling: IL-1-beta AlphaLISA Primary Screen. hit rate 4.7% among 360,000. activity change, % at 57.5 µM. AID 743279, 2014. THP-1 LPS/ATP IL-1B secretion, AlphaLISA, 16 h; stronger effect = lower value; in the data active means activity change below about -50%; inconclusive means mostly about -30% to -49%; further: on the % scale 0 is the no-effect control and ±100 the full control effect
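THP-1 cells pretreated 1 hr with compounds (up to 57.5 uM final), then stimulated with LPS (250 ng/mL final) plus ATP (1.25 mM final); secreted IL-1B measured by AlphaLISA after 16 hr, decreased signal indicating inhibition.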
SW480 rerep – A quantitative high throughput screen for small molecules that induce DNA re-replication in SW480 colon adenocarcinoma cells; hit rate 1.8% among 340,000; SW480 DNA re-replication, Hoechst DNA content imaging, 48 h; Potency, µM (top dose mostly 46.1 µM), inactives show top-dose re-replication activation, actives largely listed as activators; further: potency means the concentration at half of the fitted maximal effect; % of control where 0% means no effect; nearly all actives have a fitted effect of over 55% in size
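Quantitative HTS format with DMSO vehicle controls; 48 hr drug incubation at 37 C, then 40 min Hoechst staining and scanning imager measurement at 405 nm excitation.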
Numbers without * were called inactive; [ ] = dose if it differs, or a comment. This is a sample that favours compounds with a hit; in the whole collection about 19% have one here. Unless noted, the call rests on the fitted dose curve; in most records, active means well fitted curve in the direction sought with a large enough effect; inconclusive means small, poorly fitted or top-dose-only effect, or another doubt; inactive means no such curve, though single readings can be large; an effect the other way counts as inactive or inconclusive.

For Cc1ccc2onc(CNC(=O)NCc3ccc(Cl)cc3)c2c1 the results were DT40 TDP1 no CPT 1% and TDP1 cell CPT -1%.
O=C(Nc1ccc(CN2CCOCC2)cc1)c1ccc(-c2cc(Cl)ccc2Cl)o1 was read as MCF10A rereplic inconclusive, Chronic BCR inh 8%, DT40 TDP1 no CPT 23µM*, TDP1 cell CPT inconclusive, IL-1B inflam inh -64* and SW480 rerep inconclusive.
`O=C(NC1CCCCC1)c1cc2nc3c(c(C(F)(F)F)n2n1)CCCC3` gave MCF10A rereplic 11%, Chronic BCR inh inconclusive, DT40 TDP1 no CPT 21µM*, TDP1 cell CPT inconclusive, IL-1B inflam inh -17 and SW480 rerep -2%.
O=C1/C(=C/c2ccccc2)CCc2ccc(Cl)nc21 was read as MCF10A rereplic inconclusive, DT40 TDP1 no CPT 4.6µM*, TDP1 cell CPT 2.6µM*, IL-1B inflam inh -105* and SW480 rerep inconclusive.
`COc1ccc(NC(=O)Nc2cccc3c2O[C@H](CN(C)S(=O)(=O)c2ccc(F)cc2)[C@@H](C)CN([C@H](C)CO)C3=O)cc1` gave MCF10A rereplic -7%, Chronic BCR inh -4%, DT40 TDP1 no CPT -11%, TDP1 cell CPT -27%, IL-1B inflam inh -20 and SW480 rerep 0%.
Cn1c(=O)c2c(nc(C3CC4C5CCC(C5)C4C3)n2C)n(C)c1=O (configuration not stated) was read as MCF10A rereplic 13%, DT40 TDP1 no CPT 16µM*, TDP1 cell CPT inconclusive, IL-1B inflam inh -1 and SW480 rerep -2%.
`O=C(Cc1ccccc1)N1CCN=C1SCc1ccc([N+](=O)[O-])cc1` gave MCF10A rereplic -5%, Chronic BCR inh inconclusive, DT40 TDP1 no CPT inconclusive, TDP1 cell CPT inconclusive, IL-1B inflam inh -55* and SW480 rerep -1%.
Cc1nc(SCC(=O)NC2CCCC2)c2c(C)c(C)sc2n1 was read as MCF10A rereplic inconclusive, Chronic BCR inh 4%, DT40 TDP1 no CPT -20%, TDP1 cell CPT -17%, IL-1B inflam inh 10 and SW480 rerep 0%.
Cc1cc(/C=C2/C(=N)N3C(=NC2=O)SN=C3S(C)(=O)=O)c(C)n1-c1ccc(F)cc1 was read as MCF10A rereplic 21µM*, Chronic BCR inh 4%, DT40 TDP1 no CPT 4%, TDP1 cell CPT 4%, IL-1B inflam inh 23 and SW480 rerep -3%.
CCC(c1nnnn1Cc1ccccc1)N(Cc1ccco1)Cc1cc2cc(OC)ccc2[nH]c1=O (configuration not stated) was read as MCF10A rereplic inconclusive, Chronic BCR inh inconclusive, DT40 TDP1 no CPT 21µM*, TDP1 cell CPT 16µM*, IL-1B inflam inh -54* and SW480 rerep 14%.
For COc1cc(Cl)c(C)cc1NC(=O)CSCc1nc(-c2ccc(OC)c(OC)c2)no1 the results were DT40 TDP1 no CPT 16µM* and TDP1 cell CPT 21µM*.
`CN(Cc1ccccc1)C(=O)c1ccc2sc([C@H]3C[C@H](O)[C@@H](CO)O3)nc2c1` gave DT40 TDP1 no CPT 6%, TDP1 cell CPT -17% and IL-1B inflam inh 9.
CC(=O)c1c(C)n(CC(=O)NCc2ccc3c(c2)OCO3)c2ccccc12 was read as MCF10A rereplic inconclusive, Chronic BCR inh 4%, DT40 TDP1 no CPT 14µM*, TDP1 cell CPT 13µM*, IL-1B inflam inh -5 and SW480 rerep inconclusive.
For C=CCN(CC=C)C(=S)NC(=O)c1ccc([N+](=O)[O-])cc1 the results were MCF10A rereplic inconclusive, Chronic BCR inh inconclusive, DT40 TDP1 no CPT 3.7µM*, TDP1 cell CPT 5.8µM*, IL-1B inflam inh 5 and SW480 rerep 3.7µM*.
For COc1cccc(-c2cccc(NC(=O)C3CCN(CCCn4cccn4)CC3)c2)c1 the results were DT40 TDP1 no CPT inconclusive, TDP1 cell CPT 0% and IL-1B inflam inh -15.
`O=C(NCc1ccccc1Cl)c1ccc2c(c1)N(Cc1ccccc1)C(=O)CS2` gave Chronic BCR inh 8%, DT40 TDP1 no CPT inconclusive and TDP1 cell CPT 23µM*.
CN(CCC#N)C(=O)COC(=O)c1ccc(Cl)c(S(N)(=O)=O)c1 was read as MCF10A rereplic 9%, Chronic BCR inh -5%, DT40 TDP1 no CPT 8%, TDP1 cell CPT 8%, IL-1B inflam inh -6 and SW480 rerep -2%.
Screening COc1ccc(-c2ccc(=O)n(Cc3cccc(Cl)c3)n2)cc1 returned MCF10A rereplic -2%, Chronic BCR inh -13%, DT40 TDP1 no CPT inconclusive, TDP1 cell CPT inconclusive, IL-1B inflam inh -51* and SW480 rerep -18%.
Screening O=C(C1=C[C@@H](c2coc3ccccc3c2=O)C[C@@H](OCc2ccc(CO)cc2)O1)N1CCOCC1 returned MCF10A rereplic -22%, Chronic BCR inh 0%, DT40 TDP1 no CPT -8%, TDP1 cell CPT -20%, IL-1B inflam inh -5 and SW480 rerep -6%.
COc1ccc(CNC(=O)Cn2c(SCC(=O)N(C)c3ccccc3)nc3ccccc32)cc1 was read as DT40 TDP1 no CPT 18µM* and TDP1 cell CPT inconclusive.
Cn1[nH]c(C(F)(F)F)cc1=O was read as MCF10A rereplic inconclusive, Chronic BCR inh 1%, DT40 TDP1 no CPT 4%, TDP1 cell CPT -16%, IL-1B inflam inh -10 and SW480 rerep 0%.
CN(C)S(=O)(=O)c1ccc(C(=O)N2CCC(c3nc4ccccc4o3)CC2)cc1 was read as MCF10A rereplic -2%, Chronic BCR inh -1%, DT40 TDP1 no CPT inconclusive, TDP1 cell CPT -29%, IL-1B inflam inh 5 and SW480 rerep -6%.
For COC(=O)c1cc(C)[nH]c2c(C)cc3nc4ccccc4c3c12 the results were MCF10A rereplic 21µM*, Chronic BCR inh 11%, DT40 TDP1 no CPT inconclusive, TDP1 cell CPT inconclusive, IL-1B inflam inh -98* and SW480 rerep inconclusive.

Assay outcomes (PubChem BioAssay)
